# According to the supplement of paper PMC3334620:
# Whole data set: some 33,000 sequences, median “E-score (-0.5 to 0.5)” near -0.011, cut for the highest 2% near 0.28. The entries come from a sample that favours the highest values as a whole.
# Target: T1, Gcr1 (UniProt P07261)
# T1 sequence: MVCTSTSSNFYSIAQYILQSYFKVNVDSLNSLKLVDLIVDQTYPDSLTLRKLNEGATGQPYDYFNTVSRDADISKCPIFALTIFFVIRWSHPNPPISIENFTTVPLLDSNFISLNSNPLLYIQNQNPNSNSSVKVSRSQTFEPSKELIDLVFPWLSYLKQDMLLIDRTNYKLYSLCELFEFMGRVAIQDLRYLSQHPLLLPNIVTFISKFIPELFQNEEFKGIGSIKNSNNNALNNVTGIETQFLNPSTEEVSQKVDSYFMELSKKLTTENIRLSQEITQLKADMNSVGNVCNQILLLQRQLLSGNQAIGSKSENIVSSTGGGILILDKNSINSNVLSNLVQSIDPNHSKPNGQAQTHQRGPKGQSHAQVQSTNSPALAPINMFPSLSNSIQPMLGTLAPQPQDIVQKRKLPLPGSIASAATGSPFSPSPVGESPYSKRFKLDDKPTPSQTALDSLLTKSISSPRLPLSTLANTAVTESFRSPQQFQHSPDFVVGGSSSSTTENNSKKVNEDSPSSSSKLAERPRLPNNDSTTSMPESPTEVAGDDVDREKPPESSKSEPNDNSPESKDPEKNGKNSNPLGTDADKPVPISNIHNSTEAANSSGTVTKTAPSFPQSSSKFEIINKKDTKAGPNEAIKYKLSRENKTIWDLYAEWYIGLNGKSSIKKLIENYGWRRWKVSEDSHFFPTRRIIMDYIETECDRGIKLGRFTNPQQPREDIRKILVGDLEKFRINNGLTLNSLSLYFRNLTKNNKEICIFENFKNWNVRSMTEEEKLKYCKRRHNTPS
# Experiment: PBM E-score (8-mer binding enrichment) (E-score (-0.5 to 0.5)); higher = stronger / more preferred TF binding
# Conditions: protein concentration: 100 nM; construct: GST-full length
# Procedure: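 Universal 'all 10-mer' protein binding microarrays (Agilent AMADID 015681) probed with GST-tagged S. cerevisiae TFs (full-length or DBD) made by in vitro transcription/translation (PURExpress), about 100-200 nM. Bound TF was detected with fluorescent anti-GST. Each ungapped 8-mer (which stands for itself and its reverse complement) is scored by the PBM enrichment score (E-score), a modified Wilcoxon-Mann-Whitney statistic from -0.5 to +0.5, computed with the Universal PBM Analysis Suite. Scale: above 0.35 generally sequence-specific binding.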
row,Sequence,PBM E-score
1,CGAAGCCG,0.285
2,ATTACTGC,-0.0604
3,CATCCTGA,0.292
4,ACTTCGTA,0.0106
5,ACTGCCAT,0.0395
6,ATGATTTC,-0.142
7,CGTACCGC,-0.162
8,ATACCAAC,-0.00844
9,TCAACTAA,-0.00686
10,ATGCGCTC,0.0347
11,ATTCAGCC,0.0229
12,CGGGAAGC,0.317
13,ATGATTCA,-0.105
14,AATGGGAG,0.0925
15,CAATAGGA,0.13
16,CAGGAATC,0.394
17,GGCTGCTA,0.318
18,CCTTCCCC,-0.122
19,AGCACCCG,0.282
20,GGGCGCCA,0.403
21,AACTACTC,0.0802
22,CATCACGG,-0.01

row,Sequence,PBM E-score
1,AGGTGCCG,0.22
2,AGGCAGCA,0.0795
3,AGGAGCCT,0.109
4,CAGTACCA,0.0486
5,ACCCTGAA,0.192
6,GGATCAAC,-0.00409
7,GCTTCTGA,0.0646
8,GGCTTCCC,0.433
9,GGTGGTCA,-0.132
10,ACTGCCTA,0.0876
11,ACGGGAAG,0.112
12,CACTGGAC,0.0576
13,AACATCCA,0.193
14,ATACGCAG,0.281
15,GGGCACCC,0.321
16,GCATCAAC,0.15
17,CGTATCTC,0.0698
18,AAGAAGCG,0.0955
19,CACGGCCG,-0.152
20,CGTATGAC,0.0685
21,AAGGTTGT,0.0394
22,CACCGAGA,-0.00934

row,Sequence,PBM E-score
1,GATCACCA,-0.0057
2,GAGATTCA,-0.0394
3,AAATGGAA,0.239
4,CAAGAGAA,0.0254
5,CATTCCAA,0.0418
6,GTCGGGGA,0.102
7,CCGCCCGC,-0.0787
8,CAGCTGTC,-0.0336
9,AAAGAATA,-0.0583
10,CGAAACAC,0.13
11,TAGCCTGA,-0.232
12,ACTTCCGA,0.0686
13,CAGGAACG,0.118
14,CTATAGAC,-0.109
15,CCAGCTGG,0.157
16,AGCGTCCC,0.347
17,ACTCATAA,-0.0566
18,AGCCACAA,0.15
19,AAAGTGGA,0.24
20,AGAAGCCG,0.399
21,CAGACGCG,0.136
22,GGCAGCTA,0.318

row,Sequence,PBM E-score
1,ACCCACAC,-0.0404
2,AGTGGATC,0.286
3,AAGCAGCC,0.308
4,GGTAGCAC,0.0683
5,ACGCAGCA,-0.0163
6,ATACGTAC,-0.00136
7,ACCATTTA,0.0518
8,CCTTCTCA,-0.156
9,GCGAAGCC,0.1
10,CTGTTGAA,0.0369
11,GCCTCTAA,0.265
12,CGAGCGGA,-0.113
13,ATTTTTGG,0.186
14,GTCCGCAC,-0.0732
15,CAGCTGCC,0.352
16,AAGAAACC,0.0595
17,CGGAGCCA,0.282
18,ATCCAATA,0.303
19,GGCACCCA,0.381
20,CTGTGGCA,0.0358
